The source of these data is PubChem BioAssay (EPA / NIEHS).

Common to all, as to conditions: mRNA level, 48 h; actives raise or lower the signal
Read-out in assay [1]: Bcl-2 (BID) gene, BID (gene 637)
Kind of assay: LTEA_HepaRG_BID: Life Technologies and Expression Analysis (LTEA) Assay for Bcl-2 (BID) gene using HepaRG (AID 2283476). Summed up:
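Gene expression by qRT-PCR in HepaRG cells after 48 h exposure, duplicate wells, eight half-log concentrations topping at 100 uM in 0.5% DMSO. Normalized to ACTB, GAPDH, POLR2A; bidirectional fitting relative to DMSO.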

Read-out in assay [2]: Caspase-3 (Homo sapiens) (UniProt P42574)
Put plainly: LTEA_HepaRG_CASP3: Life Technologies and Expression Analysis (LTEA) Assay for cysteine-aspartic acid protease (CASP3) using HepaRG (AID 2283477). In short, it runs like this:
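In HepaRG liver cells dosed for 48 h at up to 100 uM (eight-point, duplicate), CASP3 expression changes are scored by qRT-PCR. Activity is fitted in both directions with 0.5% DMSO as baseline.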

Read-out in assay [3]: Cytochrome P450 (CYP24A1), CYP24A1 (gene 1591)
Put plainly: LTEA_HepaRG_CYP24A1: Life Technologies and Expression Analysis (LTEA) Assay for Cytochrome P450 (CYP24A1) using HepaRG (AID 2283478). Summed up:
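Human liver HepaRG cultures receive each chemical for 48 h across an eight-point half-log series topping at 100 uM in 0.5% DMSO. Induction or suppression of CYP24A1 mRNA is scored relative to vehicle after housekeeping-gene normalization.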

Read-out in assay [4]: Cytochrome P450 (CYP1A2), CYP1A2 (gene 1544)
Put plainly: LTEA_HepaRG_CYP1A2: Life Technologies and Expression Analysis (LTEA) Assay for Cytochrome P450 (CYP1A2) using HepaRG (AID 2283479).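 As to AC50: TaqMan qRT-PCR transcript level normalized to ACTB GAPDH and POLR2A.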 In short, it runs like this:
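Assesses CYP1A2 mRNA in human HepaRG liver cells after 48 h chemical exposure at up to 100 uM. Values come from qRT-PCR with bidirectional curve fitting relative to DMSO.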

Read-out in assay [5]: cysteine-aspartic acid protease (CASP8), CASP8 (gene 841)
Kind of assay: LTEA_HepaRG_CASP8: Life Technologies and Expression Analysis (LTEA) Assay for cysteine-aspartic acid protease (CASP8) using HepaRG (AID 2283480). Summed up:
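Differentiated HepaRG cells in serum-free induction medium, 48 h exposure, eight-point half-log series from 100 uM in 0.5% DMSO, duplicates. CASP8 mRNA by qRT-PCR, normalized to ACTB, GAPDH, POLR2A; bidirectional fit versus DMSO.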

Read-out in assay [6]: Cytochrome P450 (CYP2B6), CYP2B6 (gene 1555)
Kind of assay: LTEA_HepaRG_CYP2B6: Life Technologies and Expression Analysis (LTEA) Assay for Cytochrome P450 (CYP2B6) using HepaRG (AID 2283481). In short, it runs like this: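 Using 48 h treatment of HepaRG cells in serum-free induction medium, concentrations spanned half-log steps from 100 uM in 0.5% DMSO vehicle. CYP2B6 mRNA induction or loss is scored by qRT-PCR against DMSO.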

Read-out in assay [7]: Cytochrome P450 2C19 (Homo sapiens) (UniProt P33261)
Put plainly: LTEA_HepaRG_CYP2C19: Life Technologies and Expression Analysis (LTEA) Assay for CYP2C19 using HepaRG (AID 2283482). In short, it runs like this: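 Human HepaRG liver cells received test chemicals for 48 h (highest 100 uM, half-log dilutions in 0.5% DMSO). CYP2C19 mRNA induction or loss is read by multiplexed qRT-PCR and fitted in both directions versus vehicle.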

Read-out in assay [8]: CYP2C8 (gene 1558)
Put plainly: LTEA_HepaRG_CYP2C8: Life Technologies and Expression Analysis (LTEA) Assay for CYP2C8 using HepaRG (AID 2283483). Summed up: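 Differentiated HepaRG cells in serum-free induction medium exposed 48 h in duplicate to 8 half-log concentrations from 100 uM in 0.5% DMSO. CYP2C8 mRNA by qRT-PCR normalized to ACTB, GAPDH, POLR2A; bidirectional fit versus DMSO.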

Read-out in assay [9]: CYP2C9 (gene 1559)
Kind of assay: LTEA_HepaRG_CYP2C9: Life Technologies and Expression Analysis (LTEA) Assay for CYP2C9 using HepaRG (AID 2283484). Summed up:
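Differentiated human HepaRG cells in serum-free induction medium were exposed 48 h to chemicals in 8-point half-log series from 100 uM (0.5% DMSO), in duplicate. CYP2C9 mRNA was measured by qRT-PCR, normalized to ACTB/GAPDH/POLR2A, with bidirectional fitting versus DMSO.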

Read-out in assay [10]: CYP2E1 (gene 1571)
Kind of assay: LTEA_HepaRG_CYP2E1: Life Technologies and Expression Analysis (LTEA) Assay for CYP2E1 using HepaRG (AID 2283485). Summed up: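 HepaRG cells, plated 48 h, then exposed 48 h in serum-free induction medium to eight half-log concentrations from 100 uM in 0.5% DMSO, duplicate. CYP2E1 mRNA by qRT-PCR, normalized to ACTB/GAPDH/POLR2A; bidirectional fit versus DMSO.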

Active and inactive are the calls of the source. The calls were made as follows: active = hit-call score of the fitted dose curve at least 0.9, where 1 is the maximum; inactive = score below 0.9.

Chain of Cytochrome P450 2C19 (Homo sapiens) (P33261 whole entry, looked up): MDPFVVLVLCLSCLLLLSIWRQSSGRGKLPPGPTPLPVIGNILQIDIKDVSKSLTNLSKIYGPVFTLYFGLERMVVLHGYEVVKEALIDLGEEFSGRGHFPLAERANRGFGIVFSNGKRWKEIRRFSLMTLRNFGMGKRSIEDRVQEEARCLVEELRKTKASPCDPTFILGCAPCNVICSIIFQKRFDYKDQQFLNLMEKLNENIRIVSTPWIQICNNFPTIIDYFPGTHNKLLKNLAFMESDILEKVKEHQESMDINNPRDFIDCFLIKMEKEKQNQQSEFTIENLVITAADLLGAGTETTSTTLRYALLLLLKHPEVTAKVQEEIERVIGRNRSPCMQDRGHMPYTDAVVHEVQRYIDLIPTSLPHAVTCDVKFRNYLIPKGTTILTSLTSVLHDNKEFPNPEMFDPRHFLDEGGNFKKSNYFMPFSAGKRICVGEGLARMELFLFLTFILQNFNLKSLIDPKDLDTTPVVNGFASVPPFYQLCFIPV
Chain of Caspase-3 (Homo sapiens) (P42574 whole entry, looked up): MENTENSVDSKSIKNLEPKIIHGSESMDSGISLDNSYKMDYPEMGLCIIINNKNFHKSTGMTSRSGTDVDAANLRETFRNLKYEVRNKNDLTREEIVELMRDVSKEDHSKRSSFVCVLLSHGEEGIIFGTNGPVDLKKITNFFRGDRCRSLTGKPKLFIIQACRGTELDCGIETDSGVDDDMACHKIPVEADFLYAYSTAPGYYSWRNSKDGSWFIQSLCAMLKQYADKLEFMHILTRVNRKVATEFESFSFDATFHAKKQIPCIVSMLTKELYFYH

As to `COCCOCCOC`, the AC50 is 1050 nM (active) in assay [1]; 423 nM (active) in assay [2]; 388 nM (active) in assay [3]; 950 nM (active) in [4]; 1570 nM (active) in assay [5]; 993 nM (active) in assay [6]. The half-maximal activity concentration (AC50) in assay [8] was 712 nM (active). The compound was called inactive in [7], in assay [9] and in [10].
As to `CN[C@H]1CC[C@@H](c2ccc(Cl)c(Cl)c2)c2ccc(S(N)(=O)=O)cc21`, the outcome in [1], in assay [2], in assay [3], in [4], in assay [5] and in assay [7] was inactive. Moreover, the call in assay [8] was inactive. Further, the AC50 in assay [6] is 11400 nM (active); in assay [9], 34100 nM (active); in assay [10], 13000 nM (active).
In the case of `Cc1cc(NC(=O)C(=O)O)cc(C)c1Oc1ccc(O)c2c1CCC2`, the outcome in [1], in assay [2], in [3], in assay [5], in [8] and in assay [9] was inactive. Moreover, the AC50 in [4] was 2.28 nM (active); in assay [6] it was 3.16 nM (active); in [7] it was 618 nM (active); in assay [10], 1200 nM (active).
For the compound `CC(C)c1ccc(C(=O)N=C(N)N)cc1S(C)(=O)=O`, the AC50 is 367 nM (active) in assay [1]; 383 nM (active) in [2]; 452 nM (active) in assay [4]; 409 nM (active) in assay [5]; 464 nM (active) in [6]; 13100 nM (active) in [7]. Also, in assay [8], the concentration at half-maximal activity (AC50) was 578 nM (active). Moreover, the compound was called inactive in [3], in assay [9] and in [10].
Consider `Cc1nc(-c2ccc3c(c2)CCN(CCC2CCC(NC(=O)/C=C/c4ccc(F)cc4)CC2)CC3)no1` (stereo not given), for which the compound was classed as inactive in assay [1], in assay [2], in assay [3], in assay [4], in [5] and in [6]. Also, the call in [7], in assay [8], in assay [9] and in [10] was inactive.
For `C=CCOC(=O)c1ccccc1C(=O)OCC=C`, the compound was called inactive in assay [1], in assay [2], in assay [3], in assay [4], in [5] and in assay [6]. For the same compound, the call in assay [7], in [8], in assay [9] and in assay [10] was inactive.
With `CC1(C)CC(N=C=O)CC(C)(CN=C=O)C1` (stereo not given), the compound was called inactive in assay [1], in [2], in [3], in assay [4], in assay [5] and in assay [6]. Moreover, the call in [7], in assay [8] and in assay [9] was inactive. Besides, the AC50 in [10] was 24000 nM (active).
As to `CC1(C)NC(=O)NC1=O`, the result in assay [1], in [2], in [3], in assay [4], in [5] and in assay [6] was inactive. Also, the call in assay [7], in assay [8], in assay [9] and in [10] was inactive.
Turning to `CCCCCCCC=O`, the outcome in assay [1], in [2], in assay [3], in assay [5], in [6] and in assay [7] was inactive. Moreover, the compound was called inactive in assay [8], in assay [9] and in assay [10]. Moreover, the AC50 in [4] is 50000 nM (active).
As for `CC(=O)Oc1ccccc1C(=O)O`, the call in [1], in [2], in assay [3], in assay [5], in assay [6] and in assay [7] was inactive. The call in assay [8], in assay [9] and in assay [10] was inactive. Further, in [4], the AC50 was 50000 nM (active).
In the case of `CCOC(=O)CCC(=O)OCC`, the compound was classed as inactive in assay [1], in assay [2], in assay [3], in assay [4], in assay [7] and in assay [8]. Further, the result in assay [9] and in assay [10] was inactive. Further, the AC50 in [5] was 87300 nM (active); in [6], 19300 nM (active).
With `FC(F)(F)C(F)(F)C(F)(F)C(F)(F)C(F)(F)C(F)(F)CCI`, the compound was called inactive in [1], in assay [2], in assay [3], in assay [4], in assay [5] and in [6]. For the same compound, the result in [7], in assay [8], in assay [9] and in [10] was inactive.
In the case of `O=c1c(O)c(-c2ccc(O)c(O)c2)oc2cc(O)cc(O)c12`, the compound was classed as inactive in [1], in [2], in [3], in [5], in assay [6] and in [7]. In addition, the result in [8], in assay [9] and in [10] was inactive. The half-maximal activity concentration (AC50) in [4] is 806 nM (active).
Take `CCCCCCCCCCO`: the call in assay [1], in [2], in assay [3], in [4], in assay [5] and in assay [6] was inactive. In addition, the result in assay [7], in assay [8], in assay [9] and in [10] was inactive.
In the case of `Nc1ccccc1N`, the call in assay [1], in assay [2], in assay [3] and in assay [5] was inactive. Further, the AC50 in assay [4] was 2190 nM (active); in assay [6] it was 69000 nM (active); in [7] it was 71800 nM (active); in assay [8], 78300 nM (active); in [9], 71000 nM (active); in [10], 73100 nM (active).
`Cc1ccc2ncccc2c1`: the compound was called inactive in assay [1], in assay [2], in assay [3], in assay [4], in [5] and in [7]. In addition, the outcome in [8], in assay [9] and in assay [10] was inactive. Also, the AC50 in [6] is 13200 nM (active).
As for `CNCc1cc(F)ccc1Oc1ccc(Cl)c(Cl)c1`, the result in assay [1], in assay [2], in assay [3], in assay [4], in assay [5] and in assay [6] was inactive. In addition, in assay [8], the outcome was inactive. The AC50 in [7] is 94000 nM (active); in assay [9], 92600 nM (active); in [10] it was 73800 nM (active).
In the case of `NCCO`, the compound was classed as inactive in assay [1], in assay [2], in assay [3], in [4], in [5] and in assay [6]. Moreover, the outcome in [7], in assay [8], in assay [9] and in [10] was inactive.
Regarding `Cc1ccc(Cl)cc1`, the result in assay [1], in [2], in [3], in assay [4], in assay [5] and in assay [6] was inactive. Further, the call in assay [7], in assay [8], in assay [9] and in [10] was inactive.
Regarding `CC(=O)OC/C=C(\C)CCC=C(C)C`, the result in assay [1], in assay [2], in assay [3], in assay [4], in assay [5] and in assay [6] was inactive. Besides, the compound was called inactive in assay [7], in assay [8], in [9] and in assay [10].
